mHTT CaM bind – disrupts binding of mutant huntingtin to calmodulin. actives 3.6% (n = 190,000). inhibition, % at 15 µM. AlphaScreen His-mHTT/GST-CaM binding, luminescence. AID 1671202;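 further: 0% = both proteins with DMSO and 100% = one protein alone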
Pf apPOL block – Pf-apPOL DNA polymerase inhibition. Recombinant Pf-apPOL, molecular beacon fluorescence, 1.5 h. inhibition, % at 10 µM. actives 0.25% (n = 210,000). AID 1794808
Numbers without * were called inactive. The list is not random: actives were taken first. Their share in the collection is about 3.5%. No stated cut-off is given here; in the data, active means inhibition above about 50%; inactive means the rest.

Results for CCn1cnc2ccc(-c3noc(-c4cccc(OC)c4)n3)cc21 ?
mHTT CaM bind: 76*; Pf apPOL block: 0

What do the screens show for `COc1cccc(-c2nc(C3CCN(C(=O)c4cccc(N(C)C)c4)CC3)no2)c1`?
mHTT CaM bind: 53*; Pf apPOL block: 3

What do the screens show for `COc1cc(/C=C2/SC(c3ccc(C)cc3)=NC2=O)cc(OC)c1OC`?
mHTT CaM bind: -3; Pf apPOL block: 0

Results for Cc1ccccc1NCN1C(=O)S/C(=C\c2ccc(F)cc2)C1=O ?
mHTT CaM bind: 28; Pf apPOL block: -5

Results for CN(CC(=O)N1CCCC1)c1nc(C2CC2)nc2c1CCC2 ?
mHTT CaM bind: -5; Pf apPOL block: 3

What do the screens show for `COc1ccc(Nc2ncc3c(n2)CCN(Cc2ccccc2OC)C3)c(OC)c1`?
mHTT CaM bind: 45; Pf apPOL block: -3

Results for O=C(NC1CC1)c1nc(N2CCCCCC2)c2oc3ccccc3c2n1 ?
mHTT CaM bind: 52*; Pf apPOL block: -9

Results for Cc1ccc(C(=O)Nc2ccc3c(c2)OCO3)cc1 ?
mHTT CaM bind: 47; Pf apPOL block: 0

How did Cc1ccc(N2CCN3c4ccccc4CC(C(=O)N4CCSCC4)C3C2)cc1 (centres undefined) do in these assays?
mHTT CaM bind: 58*; Pf apPOL block: -1

What do the screens show for `O=C(Cc1ccc([N+](=O)[O-])cc1)NCc1ccc2[nH]c3c(c2c1)CCCC3`?
mHTT CaM bind: 31; Pf apPOL block: 28

Results for CC(C)(Oc1ccc(Cl)cc1)C(=O)N1CC(c2nc(-c3ccccn3)no2)C1 ?
mHTT CaM bind: 0; Pf apPOL block: 5

Results for Cc1ccc2c(c1)NC1(CCN(C(=O)CSCc3ccc(F)cc3)CC1)c1cccn1-2 ?
mHTT CaM bind: 100*; Pf apPOL block: -7

What do the screens show for `Cc1ccc(CN2CCc3nc(N4CCN(c5ccccc5)CC4)ncc3C2)cc1`?
mHTT CaM bind: 28; Pf apPOL block: 3

Results for Cc1ccc(C2=NN(C(=O)CN3CCOCC3)C(c3ccccc3)C2)cc1C (centres undefined) ?
mHTT CaM bind: 52*; Pf apPOL block: -2

Results for O=C(NCC1CCN(c2cc(-c3ccncc3)[nH]n2)CC1)c1cccc(Cl)c1 ?
mHTT CaM bind: 42; Pf apPOL block: -4

How did COc1ccccc1-c1nc(C2CCN(C(=O)c3cccc(F)c3)CC2)no1 do in these assays?
mHTT CaM bind: 13; Pf apPOL block: 0

Results for COc1ccc(C)cc1NC(=O)N1CCC2(CC1)Nc1ccccc1-n1cccc12 ?
mHTT CaM bind: 36; Pf apPOL block: 2

Results for Cn1cc(C2=CCN(C(=O)NCc3cccc(F)c3)CC2)c2cccnc21 ?
mHTT CaM bind: 50*; Pf apPOL block: -5

Results for CCOC(=O)COc1cc2c(-c3cc4cccc(OC)c4o3)cc(=O)oc2cc1C ?
mHTT CaM bind: -6; Pf apPOL block: 0

How did Oc1ccc(COCc2ccccc2)c2cccnc12 do in these assays?
mHTT CaM bind: 99*; Pf apPOL block: -4

Results for CCC(=O)NC(c1ccccc1Cl)c1cc(Cl)c2cccnc2c1O (centres undefined) ?
mHTT CaM bind: 100*; Pf apPOL block: 6

How did COc1cccc(CCC(=O)N2CCC(c3noc(-c4cccc(OC)c4)n3)CC2)c1 do in these assays?
mHTT CaM bind: 5; Pf apPOL block: -3

Results for COCCN=C1Nc2ccccc2CNC12CCN(C(=O)Cc1cccc(C)c1)C2 (centres undefined) ?
mHTT CaM bind: 20; Pf apPOL block: -3

Results for COc1ccc(NC(=O)C2CC(=O)N(CCc3c[nH]c4ccc(Cl)cc34)C2)cc1 (centres undefined) ?
mHTT CaM bind: 87*; Pf apPOL block: -5

Results for Cc1cc(O)c(C(c2ccc(C(C)C)cc2)c2c(O)cc(C)oc2=O)c(=O)o1 ?
mHTT CaM bind: 0; Pf apPOL block: -2

What do the screens show for `Cc1ccccc1OCC(=O)N1CCCC1c1nc(-c2cccc(Cl)c2)no1` (centres undefined)?
mHTT CaM bind: 45; Pf apPOL block: -5

How did COc1ccccc1Nc1nc(-c2c(C)nc3cc(C)ccn23)cs1 do in these assays?
mHTT CaM bind: 76*; Pf apPOL block: -1

Results for Oc1ccc(Br)cc1CN1CCC(N2CCCCCC2)CC1 ?
mHTT CaM bind: 2; Pf apPOL block: -4

What do the screens show for `O=S(=O)(NN1CCOCC1)c1sc(Cl)cc1Br`?
Pf apPOL block: 5

How did Cc1cccc(C(=O)Nc2ccc3c(c2)Sc2ncccc2C(=O)N3C)c1 do in these assays?
mHTT CaM bind: 65*; Pf apPOL block: -3

How did COc1ncc(C(=O)Nc2cccc(C)c2C)c(C)n1 do in these assays?
mHTT CaM bind: -6; Pf apPOL block: -2

Results for Cc1ccc2oc(C(=O)Nc3ccc(-n4cnnn4)cc3)c(C)c2c1 ?
mHTT CaM bind: -6; Pf apPOL block: -1

What do the screens show for `O=C(CSc1nc2ccccc2s1)NCc1cc(-c2ccco2)on1`?
mHTT CaM bind: -1; Pf apPOL block: 0

How did COc1cc(C(=O)CC2OC(=O)c3ccccc32)cc(OC)c1OC (centres undefined) do in these assays?
mHTT CaM bind: 1; Pf apPOL block: -7

Results for CC(C)CC1C(=O)N(Cc2cn(CC3CCCCC3)nn2)CCS(=O)(=O)N1Cc1ccc(-c2ccncc2)cc1 (centres undefined) ?
mHTT CaM bind: 65*; Pf apPOL block: -2

What do the screens show for `Cn1cc(S(=O)(=O)Nc2cccc(Cl)c2)c2cccnc21`?
mHTT CaM bind: -5; Pf apPOL block: 10

What do the screens show for `Cc1ccc(-n2c(SCC(=O)NC3CCCCC3)nc(O)c(C)c2=O)cc1`?
mHTT CaM bind: -4; Pf apPOL block: -43

Results for CNC(=O)c1ccc2c(c1)N(S(=O)(=O)c1ccccc1F)CC2 ?
mHTT CaM bind: 0; Pf apPOL block: -3

What do the screens show for `O=c1[nH]c2ccccc2nc1Cc1ccc(Cl)c([N+](=O)[O-])c1`?
mHTT CaM bind: 4; Pf apPOL block: 9

How did CCCCNC(=O)C1CCCN(c2cnn(Cc3ccccc3)c(=O)c2)C1 (centres undefined) do in these assays?
mHTT CaM bind: 1; Pf apPOL block: -1

What do the screens show for `CCOc1ccc(NC(=O)c2ccc(F)c(S(=O)(=O)N3CC(C)CC(C)C3)c2)cc1` (centres undefined)?
mHTT CaM bind: 7; Pf apPOL block: -1

How did O=C(Nc1cccc(F)c1)c1cnc(-c2ccc(F)cc2)nc1-c1ccncc1 do in these assays?
mHTT CaM bind: 3; Pf apPOL block: 64*

Results for COC(=O)c1ccc2occ(-c3oc4ccc(C(=O)OC)cc4c3O)c2c1 ?
mHTT CaM bind: 100*; Pf apPOL block: -7

How did O=C(CCc1nc(-c2cccs2)no1)NCCC1=CCCCC1 do in these assays?
mHTT CaM bind: -6; Pf apPOL block: 1

How did COc1ccc(/C=C(\C#N)c2ccc(Cl)cc2)cc1OC do in these assays?
mHTT CaM bind: -19; Pf apPOL block: -1

How did COc1ccc(CCNC(=O)c2cnccn2)cc1OC do in these assays?
mHTT CaM bind: 3; Pf apPOL block: 0

Results for COc1cccc(CNC(=O)C2(C)CCCN(C(=O)c3cccc(C)c3)C2)c1 (centres undefined) ?
mHTT CaM bind: -4; Pf apPOL block: 5

From PubChem BioAssay
